What was measured:
Experiment in all cases: log2 ratio of Biotin-Ahx-Ub-VS probe labelling (fragment/DMSO); higher = less target engagement (more negative = stronger competition), active = hit call of the paper (q ≤ 0.05, log2 ratio ≤ -1)
Settings in all cases: compound concentration: 200 uM; treatment time: 3 h
OTUD6B = target: T1, OTUD6B (UniProt Q8N6M0)
T1 sequence (whole entry): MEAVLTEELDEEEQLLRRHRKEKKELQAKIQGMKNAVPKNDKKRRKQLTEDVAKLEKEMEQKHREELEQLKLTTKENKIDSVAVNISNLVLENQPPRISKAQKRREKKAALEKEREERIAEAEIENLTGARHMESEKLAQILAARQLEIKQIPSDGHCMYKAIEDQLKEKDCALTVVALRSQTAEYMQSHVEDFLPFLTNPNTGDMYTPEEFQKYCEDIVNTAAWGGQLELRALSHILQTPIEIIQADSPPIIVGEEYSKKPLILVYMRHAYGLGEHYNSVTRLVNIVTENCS
How it was run: (§1)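 Fragment (200 µM) or vehicle was incubated for 3 h with triplicate HEK293T lysate samples of 495 µg, which were then treated with Biotin-Ahx-Ub-VS at 0.5 µM final for 1 h. Labelled DUBs were enriched on NeutrAvidin, digested with LysC and trypsin, and analysed by diaPASEF LC-MS/MS. Values are average log2 fragment/vehicle ratios from an unpaired t-test on global-median-normalised Spectronaut label-free quantities, using proteins with ≥2 unique peptides.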

OTUD7B = target: T2, OTUD7B (UniProt Q6GQQ9)
T2 sequence (whole entry): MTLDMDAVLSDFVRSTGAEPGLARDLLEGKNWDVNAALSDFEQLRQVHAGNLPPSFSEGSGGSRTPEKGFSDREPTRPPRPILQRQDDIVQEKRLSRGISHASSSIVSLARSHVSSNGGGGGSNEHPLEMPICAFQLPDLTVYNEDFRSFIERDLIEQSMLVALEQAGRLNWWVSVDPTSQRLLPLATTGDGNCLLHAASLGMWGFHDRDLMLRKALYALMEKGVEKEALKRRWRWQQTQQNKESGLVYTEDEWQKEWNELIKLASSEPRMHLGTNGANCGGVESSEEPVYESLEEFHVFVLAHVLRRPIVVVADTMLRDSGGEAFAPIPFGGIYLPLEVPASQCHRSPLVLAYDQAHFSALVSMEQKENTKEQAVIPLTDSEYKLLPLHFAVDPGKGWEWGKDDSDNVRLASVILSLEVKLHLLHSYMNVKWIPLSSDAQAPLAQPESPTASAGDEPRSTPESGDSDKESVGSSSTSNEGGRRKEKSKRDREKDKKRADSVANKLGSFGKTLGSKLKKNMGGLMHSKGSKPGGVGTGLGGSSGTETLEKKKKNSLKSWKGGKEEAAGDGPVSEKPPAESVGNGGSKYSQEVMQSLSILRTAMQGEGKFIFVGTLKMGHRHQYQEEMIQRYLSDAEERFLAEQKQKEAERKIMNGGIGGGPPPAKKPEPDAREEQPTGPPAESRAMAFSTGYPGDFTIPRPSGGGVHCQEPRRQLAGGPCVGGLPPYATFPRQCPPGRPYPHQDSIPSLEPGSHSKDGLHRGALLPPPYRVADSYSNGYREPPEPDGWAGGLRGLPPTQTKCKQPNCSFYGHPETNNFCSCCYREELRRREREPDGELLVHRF
How it was run: as §1

PRPF8 = PRPF8 (UniProt Q6P2Q9)
How it was run: as §1

PSMD7 = target: T3, PSMD7 (UniProt P51665)
T3 sequence (whole entry): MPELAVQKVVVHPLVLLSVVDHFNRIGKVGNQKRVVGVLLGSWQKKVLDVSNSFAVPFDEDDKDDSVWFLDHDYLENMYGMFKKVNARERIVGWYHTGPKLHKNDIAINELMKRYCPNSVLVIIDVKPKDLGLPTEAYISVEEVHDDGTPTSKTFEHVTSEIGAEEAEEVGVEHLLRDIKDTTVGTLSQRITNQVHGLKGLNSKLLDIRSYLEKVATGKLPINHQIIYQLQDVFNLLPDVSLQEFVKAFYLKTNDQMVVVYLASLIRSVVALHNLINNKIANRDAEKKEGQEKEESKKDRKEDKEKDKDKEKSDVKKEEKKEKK
How it was run: as §1

UCHL1 = UCHL1 (UniProt P09936)
UCHL1, sequence (P09936 whole entry, looked up): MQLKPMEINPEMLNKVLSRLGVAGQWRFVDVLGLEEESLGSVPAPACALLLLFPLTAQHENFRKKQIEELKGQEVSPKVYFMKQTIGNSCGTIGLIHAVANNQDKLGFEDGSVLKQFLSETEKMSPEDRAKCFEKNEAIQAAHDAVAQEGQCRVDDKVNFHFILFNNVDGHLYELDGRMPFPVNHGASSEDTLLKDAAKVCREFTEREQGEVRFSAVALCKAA
How it was run: as §1

UCHL3 = target: T4, UCHL3 (UniProt P15374)
T4 sequence (whole entry): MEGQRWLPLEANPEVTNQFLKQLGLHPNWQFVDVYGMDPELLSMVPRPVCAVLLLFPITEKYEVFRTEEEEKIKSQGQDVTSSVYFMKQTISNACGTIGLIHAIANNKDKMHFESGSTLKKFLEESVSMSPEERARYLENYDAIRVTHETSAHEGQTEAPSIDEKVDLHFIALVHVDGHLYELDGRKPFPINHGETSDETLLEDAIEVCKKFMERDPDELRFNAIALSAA
How it was run: as §1

UCHL5 = target: T5, UCHL5 (UniProt Q9Y5K5)
T5 sequence (whole entry): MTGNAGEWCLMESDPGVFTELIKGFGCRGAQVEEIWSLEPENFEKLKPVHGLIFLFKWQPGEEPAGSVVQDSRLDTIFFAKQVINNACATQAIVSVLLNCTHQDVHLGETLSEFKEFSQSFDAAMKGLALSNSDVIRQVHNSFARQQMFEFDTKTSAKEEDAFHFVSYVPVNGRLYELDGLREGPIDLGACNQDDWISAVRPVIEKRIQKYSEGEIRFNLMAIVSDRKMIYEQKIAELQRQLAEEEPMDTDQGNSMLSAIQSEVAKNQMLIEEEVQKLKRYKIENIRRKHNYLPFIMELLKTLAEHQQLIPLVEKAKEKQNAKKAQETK
How it was run: as §1

USP10 = USP10 (UniProt Q14694)
USP10, sequence (Q14694 whole entry): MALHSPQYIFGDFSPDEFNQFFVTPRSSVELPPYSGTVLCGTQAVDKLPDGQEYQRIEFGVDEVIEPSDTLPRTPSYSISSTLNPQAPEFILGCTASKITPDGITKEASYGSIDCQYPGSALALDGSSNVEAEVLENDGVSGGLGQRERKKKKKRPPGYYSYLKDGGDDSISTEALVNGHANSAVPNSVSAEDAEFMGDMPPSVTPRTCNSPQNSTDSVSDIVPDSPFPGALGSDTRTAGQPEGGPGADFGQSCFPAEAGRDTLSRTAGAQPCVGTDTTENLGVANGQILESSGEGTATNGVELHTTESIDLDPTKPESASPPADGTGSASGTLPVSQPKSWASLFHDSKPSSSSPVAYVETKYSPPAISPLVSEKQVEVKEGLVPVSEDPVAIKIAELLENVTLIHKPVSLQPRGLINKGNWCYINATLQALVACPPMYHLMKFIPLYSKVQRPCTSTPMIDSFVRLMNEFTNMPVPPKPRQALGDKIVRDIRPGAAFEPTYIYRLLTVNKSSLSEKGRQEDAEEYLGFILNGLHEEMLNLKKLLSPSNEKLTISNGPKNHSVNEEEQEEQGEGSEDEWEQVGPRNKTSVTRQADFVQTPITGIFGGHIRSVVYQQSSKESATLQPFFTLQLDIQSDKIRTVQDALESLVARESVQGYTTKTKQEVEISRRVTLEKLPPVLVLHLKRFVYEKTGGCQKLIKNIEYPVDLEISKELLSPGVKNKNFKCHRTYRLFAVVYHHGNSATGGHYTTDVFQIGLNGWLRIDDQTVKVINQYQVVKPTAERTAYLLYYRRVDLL
How it was run: as §1

USP15 = target: T6, USP15 (UniProt Q9Y4E8)
T6 sequence (whole entry): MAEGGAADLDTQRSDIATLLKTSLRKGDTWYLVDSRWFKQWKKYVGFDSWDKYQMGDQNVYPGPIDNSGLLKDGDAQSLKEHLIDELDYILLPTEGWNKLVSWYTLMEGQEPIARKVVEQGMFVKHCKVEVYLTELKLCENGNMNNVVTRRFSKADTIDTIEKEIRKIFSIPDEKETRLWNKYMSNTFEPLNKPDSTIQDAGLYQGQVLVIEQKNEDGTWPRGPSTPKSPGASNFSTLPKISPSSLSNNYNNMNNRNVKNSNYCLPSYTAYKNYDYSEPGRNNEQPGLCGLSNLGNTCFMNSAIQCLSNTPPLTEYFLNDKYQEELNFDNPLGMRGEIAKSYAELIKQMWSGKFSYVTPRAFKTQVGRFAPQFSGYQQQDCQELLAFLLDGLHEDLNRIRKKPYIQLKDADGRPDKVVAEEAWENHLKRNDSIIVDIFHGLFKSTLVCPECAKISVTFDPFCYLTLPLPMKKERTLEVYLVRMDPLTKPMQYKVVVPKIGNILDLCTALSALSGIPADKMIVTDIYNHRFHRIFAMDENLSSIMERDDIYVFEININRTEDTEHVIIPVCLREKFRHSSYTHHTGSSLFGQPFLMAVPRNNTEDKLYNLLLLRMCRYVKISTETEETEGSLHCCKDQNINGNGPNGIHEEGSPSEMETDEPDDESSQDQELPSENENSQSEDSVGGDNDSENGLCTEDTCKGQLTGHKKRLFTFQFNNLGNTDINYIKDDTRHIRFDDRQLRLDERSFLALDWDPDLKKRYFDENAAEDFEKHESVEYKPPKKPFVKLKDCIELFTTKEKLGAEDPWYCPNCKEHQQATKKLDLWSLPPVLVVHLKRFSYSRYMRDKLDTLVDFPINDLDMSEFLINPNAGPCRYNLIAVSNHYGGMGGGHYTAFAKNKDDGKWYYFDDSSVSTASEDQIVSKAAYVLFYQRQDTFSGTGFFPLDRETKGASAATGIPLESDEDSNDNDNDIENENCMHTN
How it was run: as §1

USP16 = USP16 (UniProt Q9Y5T5)
USP16, sequence (Q9Y5T5 whole entry, looked up): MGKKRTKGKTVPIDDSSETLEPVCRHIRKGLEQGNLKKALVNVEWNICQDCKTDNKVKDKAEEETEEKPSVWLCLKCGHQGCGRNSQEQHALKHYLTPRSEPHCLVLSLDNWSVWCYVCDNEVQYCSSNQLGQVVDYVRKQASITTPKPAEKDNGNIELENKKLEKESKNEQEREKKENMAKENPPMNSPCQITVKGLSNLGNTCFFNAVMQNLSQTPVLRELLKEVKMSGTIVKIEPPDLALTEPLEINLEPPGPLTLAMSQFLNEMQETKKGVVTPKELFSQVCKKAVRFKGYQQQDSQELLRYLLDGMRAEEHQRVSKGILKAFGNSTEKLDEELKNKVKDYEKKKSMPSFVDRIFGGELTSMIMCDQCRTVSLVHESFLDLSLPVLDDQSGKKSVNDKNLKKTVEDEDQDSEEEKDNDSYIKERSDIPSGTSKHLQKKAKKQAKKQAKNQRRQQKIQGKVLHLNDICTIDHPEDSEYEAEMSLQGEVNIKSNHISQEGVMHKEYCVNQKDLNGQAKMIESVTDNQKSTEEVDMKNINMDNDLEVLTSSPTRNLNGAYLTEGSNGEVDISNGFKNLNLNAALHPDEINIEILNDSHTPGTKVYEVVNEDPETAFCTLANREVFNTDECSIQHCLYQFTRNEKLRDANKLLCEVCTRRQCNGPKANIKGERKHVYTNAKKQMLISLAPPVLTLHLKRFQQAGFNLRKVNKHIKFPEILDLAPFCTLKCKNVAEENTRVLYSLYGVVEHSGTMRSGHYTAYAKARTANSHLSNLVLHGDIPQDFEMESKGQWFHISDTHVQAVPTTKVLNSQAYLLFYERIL
How it was run: as §1

Measured: log2 ratio of Biotin-Ahx-Ub-VS probe labelling

NC(=O)C1CCCN(C(=O)CCl)C1 (stereo not given)
active: UCHL1 -1.4
inactive: OTUD6B 0.0096 | OTUD7B -0.633 | PRPF8 0.0408 | PSMD7 -0.26 | UCHL3 0.133 | UCHL5 0.0623 | USP10 -0.05 | USP15 -0.0343 | USP16 -0.387

— the supplement of paper PMC11732987, “Enantioselective OTUD7B fragment discovery through chemoproteomics screening and high-throughput optimisation” (Communications Chemistry, 2025)
